The structures appear in SMILES notation. This is part of a sample that, as a whole, favours compounds with a hit. Of some 83,000 tested, about 20% had one in any assay.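 Each cell line was grown in a 96-well plate and treated with one concentration of compound for 48 hours. Values below 10 were considered active.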 A number with no mark means an inactive call. Active and inactive are the calls of the source.

Some test systems named below: SK-MEL-2 melanoma; EKVX NSCLC; SN12C renal; UO-31 renal; TK-10 renal; ACHN renal; CAKI-1 renal; A498 renal; CCRF-CEM leukemia; MOLT-4 leukemia; SR leukemia; RPMI-8226 leukemia; OVCAR-8 ovarian; OVCAR-5 ovarian; OVCAR-4 ovarian; SK-OV-3 ovarian; IGROV1 ovarian; OVCAR-3 ovarian; HS 578T breast; NCI/ADR-RES ovarian.
What all share (assay): NCI-60 one-dose screen, 48 h (100 = growth as untreated, 0 = no growth, -100 = all killed)
What all share (details): 10 µM unless noted

Consider `O=C1/C(=C/c2ccc(Br)cc2)COc2ccc(O)cc21`, for which the growth in the experiment on SK-MEL-2 melanoma is 107%; in the experiment on EKVX NSCLC, 98.5%; with SN12C renal, 73.3%; with UO-31 renal, 47.9%; in the experiment with TK-10 renal, 99.1%; in the experiment on ACHN renal, 86.7%. Moreover, the growth in the experiment on CAKI-1 renal was 80.1%; in the experiment on A498 renal, 103%; in the experiment on CCRF-CEM leukemia, 1.32% (active); in the experiment on MOLT-4 leukemia, 16.6%; with SR leukemia, 12.1%; with RPMI-8226 leukemia, -23.7% (active). The growth in the experiment on OVCAR-8 ovarian is 79.1%; in the experiment with OVCAR-5 ovarian, 94.8%; with OVCAR-4 ovarian it was 97.9%; with SK-OV-3 ovarian, 120%; in the experiment with IGROV1 ovarian, 84.3%; with OVCAR-3 ovarian, 96.8%. Further, the values for the growth in the experiment with HS 578T breast and in the experiment with NCI/ADR-RES ovarian were 96.2% and 94.6%, respectively.

As to `CO[C@H]1/C=C/O[C@@]2(C)Oc3c(C)c(O)c4c(O)c(c5c(nc6cc(C)ccn65)c4c3C2=O)NC(=O)/C(C)=C\C=C\[C@H](C)[C@H](O)[C@@H](C)C(O)[C@@H](C)[C@H](OC(C)=O)[C@@H]1C` (stereo not given in full), the growth was 93.1% in the experiment on SK-MEL-2 melanoma; 101% in the experiment with EKVX NSCLC; 98.6% in the experiment on SN12C renal; 76.3% with UO-31 renal; 102% in the experiment on TK-10 renal; 99.5% with ACHN renal. The growth in the experiment with CAKI-1 renal was 94.6%; in the experiment with A498 renal, 134%; in the experiment on CCRF-CEM leukemia, 101%; with MOLT-4 leukemia, 89.8%; in the experiment on SR leukemia, 99.3%; in the experiment with RPMI-8226 leukemia it was 104%. Also, the growth is 98.3% in the experiment on OVCAR-8 ovarian; 113% in the experiment with OVCAR-5 ovarian; 100% in the experiment with OVCAR-4 ovarian; 31.9% with SK-OV-3 ovarian; 97% in the experiment with IGROV1 ovarian; 104% in the experiment with OVCAR-3 ovarian. In addition, the growth is 72% in the experiment on HS 578T breast and 104% in the experiment on NCI/ADR-RES ovarian.

Regarding `COC(=O)[C@H]1Cc2c([nH]c3ccccc23)[C@H](c2ccc3c(c2)OCO3)N1`, the growth is 113% in the experiment with SK-MEL-2 melanoma; 95.5% in the experiment with EKVX NSCLC; 100% in the experiment on SN12C renal; 80.2% in the experiment with UO-31 renal; 96% with TK-10 renal; 98.4% with ACHN renal. The growth with CAKI-1 renal is 82.3%; with A498 renal it was 97.5%; in the experiment with CCRF-CEM leukemia, 96.4%; in the experiment with MOLT-4 leukemia, 100%; with SR leukemia, 103%; with RPMI-8226 leukemia, 97.5%. Moreover, the growth was 103% in the experiment on OVCAR-8 ovarian; 100% in the experiment on OVCAR-5 ovarian; 94% with OVCAR-4 ovarian; 102% in the experiment on SK-OV-3 ovarian; 90.6% in the experiment with IGROV1 ovarian; 99.7% in the experiment with OVCAR-3 ovarian. For the same compound, the growth in the experiment on HS 578T breast was 102%; in the experiment with NCI/ADR-RES ovarian, 99.8%.

On to `Cc1ccc2nc(/C=C/c3ccc(N(C)C)cc3)cc(C)c2c1`, for which the growth in the experiment on SK-MEL-2 melanoma is 34.8%; in the experiment on EKVX NSCLC, 52.4%; with SN12C renal, 35.6%; with UO-31 renal, 33.5%; in the experiment on TK-10 renal it was 43.8%; in the experiment with ACHN renal it was 32.9%. Besides, the growth was 18.2% with CAKI-1 renal; 27.2% with A498 renal; 17.1% with CCRF-CEM leukemia; 40% with MOLT-4 leukemia; 22.1% in the experiment with SR leukemia; 34.1% in the experiment on RPMI-8226 leukemia. The growth in the experiment with OVCAR-8 ovarian is 41.4%; in the experiment on OVCAR-5 ovarian, 73.1%; with OVCAR-4 ovarian, 85.5%; with SK-OV-3 ovarian, 31.4%; with IGROV1 ovarian it was 49%; in the experiment with OVCAR-3 ovarian, -2.23% (active). Further, the growth was 34.9% with HS 578T breast and 25.2% in the experiment on NCI/ADR-RES ovarian.

In the case of `COc1cc2c(c(OC)c1OC)CCC(c1cccc(NC(=O)c3cccc(Cl)c3)c1)O2` (stereo not given), the growth with SK-MEL-2 melanoma is 95.7%; in the experiment on EKVX NSCLC, 85.9%; in the experiment on SN12C renal, 92%; with UO-31 renal it was 64.2%; with TK-10 renal, 90.2%; in the experiment on ACHN renal, 90.7%. Moreover, the growth is 97.9% in the experiment with CAKI-1 renal; 63.9% with A498 renal; 78.2% in the experiment on CCRF-CEM leukemia; 57.9% in the experiment with MOLT-4 leukemia; 60.3% in the experiment on SR leukemia; 64.9% in the experiment on RPMI-8226 leukemia. Also, the growth is 95.6% in the experiment on OVCAR-8 ovarian; 92.8% with OVCAR-5 ovarian; 81.1% in the experiment with OVCAR-4 ovarian; 72.9% with SK-OV-3 ovarian; 86.8% with IGROV1 ovarian; 92% in the experiment with OVCAR-3 ovarian. In addition, the values for the growth in the experiment on HS 578T breast and in the experiment on NCI/ADR-RES ovarian were 76.3% and 90.5%, respectively.

Turning to `C=C(c1ccc(C(=O)O)c(F)c1)c1cc2c(cc1C)C(C)(C)C=CC2(C)C`, the growth was 87.1% in the experiment on SK-MEL-2 melanoma; 69.9% with EKVX NSCLC; 83.1% in the experiment on SN12C renal; 81.4% in the experiment with UO-31 renal; 94.4% in the experiment on TK-10 renal; 83.4% in the experiment with ACHN renal. In addition, the growth in the experiment on CAKI-1 renal was 81.7%; in the experiment with A498 renal, 75.8%; in the experiment on CCRF-CEM leukemia, 85.3%; in the experiment on MOLT-4 leukemia, 87.3%; with SR leukemia, 91.6%; in the experiment with RPMI-8226 leukemia it was 26.3%. Further, the growth was 82.8% with OVCAR-8 ovarian; 111% with OVCAR-5 ovarian; 81.2% with OVCAR-4 ovarian; 73% with SK-OV-3 ovarian; 90.4% in the experiment with IGROV1 ovarian; 92.5% in the experiment on OVCAR-3 ovarian. Moreover, the growth in the experiment on HS 578T breast was 61.9%; with NCI/ADR-RES ovarian, 83.1%.

`O=C(NS(=O)(=O)c1ccccc1)n1cc(-c2ccncc2)c(-c2cc(O)cc(Cl)c2)n1`: the growth in the experiment on SK-MEL-2 melanoma is 95.5%; in the experiment on EKVX NSCLC it was 107%; in the experiment on SN12C renal, 100%; with UO-31 renal, 91.9%; with TK-10 renal, 127%; with ACHN renal, 84.5%. Besides, the growth is 94.2% with CAKI-1 renal; 103% in the experiment with A498 renal; 87.4% in the experiment with CCRF-CEM leukemia; 79.3% in the experiment on MOLT-4 leukemia; 42.6% in the experiment with SR leukemia; 85.2% in the experiment with RPMI-8226 leukemia. Moreover, the growth in the experiment on OVCAR-8 ovarian is 104%; in the experiment with OVCAR-5 ovarian it was 115%; with OVCAR-4 ovarian it was 92.2%; in the experiment on SK-OV-3 ovarian, 107%; with IGROV1 ovarian, 99.4%; with OVCAR-3 ovarian it was 108%. Besides, the figures for the growth with HS 578T breast and in the experiment on NCI/ADR-RES ovarian were 104% and 97.3%, respectively.

Regarding `O=C1CC2C=CCN2C=C1NC(=O)c1ccccc1` (stereo not given), the growth is 118% in the experiment with SK-MEL-2 melanoma; 94.6% in the experiment with EKVX NSCLC; 99.5% in the experiment on SN12C renal; 98.2% in the experiment with UO-31 renal; 93.5% in the experiment with TK-10 renal; 104% with ACHN renal. In addition, the growth in the experiment on CAKI-1 renal is 101%; in the experiment with A498 renal it was 102%; in the experiment with CCRF-CEM leukemia, 109%; in the experiment on MOLT-4 leukemia it was 96.3%; with SR leukemia, 88.7%; in the experiment with RPMI-8226 leukemia, 112%. Further, the growth with OVCAR-8 ovarian is 114%; with OVCAR-5 ovarian, 97.4%; in the experiment on OVCAR-4 ovarian it was 109%; in the experiment with SK-OV-3 ovarian, 113%; in the experiment on IGROV1 ovarian, 106%; in the experiment with OVCAR-3 ovarian, 105%. For the same compound, the growth with HS 578T breast was 115%; in the experiment with NCI/ADR-RES ovarian, 103%.

For the origin of these results see PubChem BioAssay (NCI).
